Some test systems named below: DU-145 prostate; K-562 leukemia; MALME-3M melanoma; MDA-MB-231 breast; SF-268 CNS; SF-295 CNS; SF-539 CNS; UACC-257 melanoma; M14 melanoma; HCT-15 colon; HT29 colon; SNB-75 CNS; SNB-19 CNS; U251 CNS; PC-3 prostate; SK-MEL-5 melanoma; UACC-62 melanoma; LOX IMVI melanoma; SK-MEL-28 melanoma; RXF 393 renal.
Common to all, as to experiment: NCI-60 one-dose screen, 48 h (100 = growth as untreated, 0 = no growth, -100 = all killed)
Holding throughout (settings): 10 µM unless noted

The text below walks through data of PubChem BioAssay (NCI).

Compounds without any hit were thinned out: in the full panel of roughly 83,000, 20% have a hit.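 48-hour exposure, single concentration, 96-well plates; percent growth endpoint where 0 means no net growth. Active: below 10.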 Values without a mark were called inactive. Active and inactive are the calls of the source.

Take `Clc1ccc(-c2nnc(Cn3ccnc3)o2)cc1`: the growth in the assay with DU-145 prostate was 115%; in the assay with K-562 leukemia it was 95.8%; with MALME-3M melanoma it was 120%; in the assay on MDA-MB-231 breast, 102%; in the assay on SF-268 CNS, 103%; with SF-295 CNS it was 119%. The growth was 98.9% in the assay with SF-539 CNS; 111% with UACC-257 melanoma; 87.1% in the assay with M14 melanoma; 94.2% in the assay on HCT-15 colon; 102% with HT29 colon; 91.8% in the assay on SNB-75 CNS. In addition, the growth in the assay with SNB-19 CNS is 95.5%; with U251 CNS it was 106%; in the assay on PC-3 prostate, 97.2%; in the assay with SK-MEL-5 melanoma it was 112%; in the assay with UACC-62 melanoma, 90.2%; in the assay with LOX IMVI melanoma it was 112%. Also, the growth in the assay on SK-MEL-28 melanoma is 106%.
On to `O=C1CSC(c2ccccc2O)N1c1nnc(Cn2cnnc2)o1` (configuration not stated), for which the growth with DU-145 prostate is 105%; in the assay on K-562 leukemia, 82.6%; with MALME-3M melanoma, 96.2%; with MDA-MB-231 breast, 73.7%; in the assay on SF-268 CNS, 82.9%; with SF-295 CNS, 94%. For the same molecule, the growth is 89.7% with SF-539 CNS; 96.4% with UACC-257 melanoma; 69% with M14 melanoma; 66.2% in the assay on HCT-15 colon; 99.1% with HT29 colon; 66.8% in the assay with SNB-75 CNS. For the same molecule, the growth with SNB-19 CNS was 90.4%; in the assay on U251 CNS it was 79.7%; in the assay with PC-3 prostate, 79.4%; in the assay with SK-MEL-5 melanoma, 95.1%; with UACC-62 melanoma, 90.8%; in the assay on LOX IMVI melanoma, 78.5%. For the same molecule, the growth in the assay with SK-MEL-28 melanoma is 102%.
For `NC(=O)CC1(O)C=C(Br)C(=O)C(Br)=C1`, the growth with DU-145 prostate was 105%; in the assay on K-562 leukemia, -29.6% (active); in the assay on MALME-3M melanoma, -34.3% (active); with MDA-MB-231 breast, 113%; in the assay on RXF 393 renal it was -32.6% (active); with SF-268 CNS, 89.3%. Besides, the growth with SF-295 CNS was 115%; in the assay with SF-539 CNS it was 96.1%; with UACC-257 melanoma, 80.9%; in the assay with HT29 colon, 75.8%; in the assay with SNB-75 CNS, 76.4%; in the assay on SNB-19 CNS, 106%. The growth in the assay with U251 CNS was 95.6%; with SK-MEL-5 melanoma it was 92.7%; in the assay on UACC-62 melanoma, 108%; with LOX IMVI melanoma, 86.1%; in the assay on SK-MEL-28 melanoma, 21.5%.
Regarding `O=C(O)CC1Sc2ccccc2NC1=O` (configuration not stated), the growth in the assay with DU-145 prostate was 116%; in the assay on K-562 leukemia, 70.4%; with MALME-3M melanoma it was 106%; with MDA-MB-231 breast, 108%; in the assay with SF-268 CNS, 100%; in the assay on SF-295 CNS, 104%. Moreover, the growth in the assay on SF-539 CNS is 145%; in the assay on UACC-257 melanoma, 98.5%; in the assay with M14 melanoma, 89.5%; with HCT-15 colon, 109%; in the assay with HT29 colon, 129%; in the assay with SNB-75 CNS, 94%. The growth in the assay on SNB-19 CNS is 108%; in the assay with U251 CNS it was 103%; in the assay on PC-3 prostate it was 92.1%; in the assay with SK-MEL-5 melanoma, 175%; in the assay with UACC-62 melanoma it was 105%; in the assay with LOX IMVI melanoma, 96.4%. In the assay with SK-MEL-28 melanoma, the growth is 126%.
In the case of `COC1(CC[C@@H](C)COC2OC(CO)C(O)C(O)C2O)O[C@H]2C[C@H]3[C@@H]4CC=C5C[C@@H](OC6OC(CO)C(OC7OC(C)C(O)C(O)C7O)C(O)C6OC6OC(C)C(O)C(O)C6O)CC[C@]5(C)[C@H]4CC[C@]3(C)[C@H]2[C@@H]1C` (some centres not stated), the growth in the assay on DU-145 prostate was -96.2% (active); in the assay with K-562 leukemia it was -22.9% (active); in the assay with MALME-3M melanoma, -87.3% (active); in the assay on MDA-MB-231 breast it was -70% (active); in the assay on RXF 393 renal, -78.1% (active); in the assay on SF-268 CNS, -90.7% (active). The growth in the assay with SF-295 CNS was -81.9% (active); in the assay with SF-539 CNS, -99% (active); in the assay on UACC-257 melanoma it was -47.4% (active); with HCT-15 colon it was -88.7% (active); with HT29 colon it was -76.6% (active); with SNB-75 CNS, -70.5% (active). Besides, the growth in the assay with SNB-19 CNS was -64.1% (active); with U251 CNS, -98.1% (active); in the assay on SK-MEL-5 melanoma it was -65.1% (active); in the assay on LOX IMVI melanoma, -95.9% (active); in the assay with SK-MEL-28 melanoma, -95.7% (active).
Regarding `O=C(CC1Sc2ccccc2NC1=O)NNc1ccc(F)cc1` (configuration not stated), the growth is 98% in the assay on DU-145 prostate; 13.6% with K-562 leukemia; 112% in the assay on MALME-3M melanoma; 84.9% in the assay with MDA-MB-231 breast; 72.1% in the assay with SF-268 CNS; 31% in the assay on SF-295 CNS. Besides, the growth was 94.8% with SF-539 CNS; 92.4% in the assay on UACC-257 melanoma; 31.3% in the assay on M14 melanoma; 60.5% with HCT-15 colon; 98.5% in the assay on HT29 colon; 73.3% in the assay on SNB-75 CNS. Further, the growth with SNB-19 CNS is 84.5%; in the assay with U251 CNS, 85.2%; in the assay with PC-3 prostate, 52.5%; with SK-MEL-5 melanoma, 106%; with UACC-62 melanoma, 40%; with LOX IMVI melanoma, 18.5%. Besides, the growth in the assay on SK-MEL-28 melanoma was 123%.
For the molecule `NC(N)=N/N=C(/c1ccccc1)c1ccc(N)cc1`, the growth is 116% with DU-145 prostate; 113% with K-562 leukemia; 122% in the assay on MALME-3M melanoma; 103% with MDA-MB-231 breast; 108% in the assay on RXF 393 renal; 115% with SF-268 CNS. Further, the growth was 103% with SF-539 CNS; 92.7% in the assay on UACC-257 melanoma; 104% in the assay on M14 melanoma; 106% with HCT-15 colon; 132% in the assay with HT29 colon; 122% in the assay with SNB-75 CNS. For the same molecule, the growth with SNB-19 CNS is 106%; in the assay on U251 CNS it was 97.5%; in the assay with PC-3 prostate, 127%; with SK-MEL-5 melanoma, 101%; with LOX IMVI melanoma it was 95%; in the assay on SK-MEL-28 melanoma, 150%.
On to `CC/C=C/[C@@H]1C=C[C@@H]2CCC[C@H]2[C@@H]1CC[C@H](O)[C@H](C)N`, for which the growth with DU-145 prostate was -12.9% (active); in the assay with K-562 leukemia, -18.6% (active); in the assay on MALME-3M melanoma, -80.2% (active); with MDA-MB-231 breast it was -22.5% (active); with SF-268 CNS it was 29.2%; in the assay on SF-295 CNS, -71.3% (active). Also, the growth with SF-539 CNS is -67.6% (active); with UACC-257 melanoma, -71.5% (active); in the assay on M14 melanoma, -76.4% (active); with HCT-15 colon, -73.8% (active); with HT29 colon, 2.11% (active); with SNB-75 CNS, 22.4%. Moreover, the growth in the assay on SNB-19 CNS was -41.2% (active); with U251 CNS it was -79.7% (active); in the assay on PC-3 prostate it was 30.4%; in the assay with SK-MEL-5 melanoma, -92.8% (active); in the assay on UACC-62 melanoma it was -42.1% (active); in the assay on LOX IMVI melanoma it was -91.6% (active). Further, in the assay on SK-MEL-28 melanoma, the growth is -87.1% (active).
